# Test results published in PubChem BioAssay AID540335 (Broad Institute, 2011).
# Among all 1,300 compounds or so, about 270 (21%) were called active. Only a sample is shown. Measured potencies and affinities stand elsewhere. A number with no mark means an inactive call.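 Rule for the calls: active = dose-dependent rise or fall in viability, either side of zero, with half-maximal concentration at or below a set limit; inconclusive = flat curve at 30 to 70% viability loss, or poor fit; inactive = flat within 30% either way, or potency beyond limit.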
# Experiment: proliferation inhibition in MITF-low A375 cells – cell-based, cherry-pick samples, set 2, counter-screen for MITF modulator project, dose response (AID 540335);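 note: A375 human melanoma cells which do not depend on MITF; 0% = median of neutral control wells and 100% = double that signal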
# Conditions: CellTiter-Glo ATP luminescence, 24 h; series mostly up to 35 µM; activity change, negative = decreased viability: at the top concentration
row,Compound,"activity change, negative = decreased viability [%]"
1,COc1ccc(C(NC(C)=O)c2ccc3cccnc3c2O)c(OC)c1 (stereo not drawn),-33.9
2,COc1cccc(NC(=O)Nc2cccc(C(=O)O)c2)c1,1.68
3,COc1cc(OC)cc(C(=O)Nc2ccc3c(c2)OCCO3)c1,-32.1
4,COC(=O)CCS(=O)(=O)c1nc(-c2ccccc2)cc(C(F)(F)F)n1,47.7
5,Cc1nc(C)c(C(=O)N/N=C/c2cc(Br)ccc2O)s1,-27.5
6,O=C(N/N=C/c1cccc2cccnc12)c1ccccc1O,-38
7,Cc1ccc(C#CC[N+]2(CC#Cc3ccc(C)cc3)CCCCC2)cc1,-31.7
8,O=C(Nc1nc(-c2ccccn2)cs1)c1ccc([N+](=O)[O-])o1,-35.5
9,CS(=O)(=O)N1CCN(c2ccc(NC(=O)c3ccc([N+](=O)[O-])o3)cc2)CC1,4.88
10,Cc1cccc(NC(=O)c2ccc([N+](=O)[O-])o2)c1C,-10.1
11,COc1cc(/C=N/N=C(N)N)ccc1OCc1ccc(Cl)cc1,-96.4
12,Cc1cc(NC(=O)c2ccc([N+](=O)[O-])o2)ccc1NC(=O)c1ccco1,-30.9
13,COc1ccccc1NS(=O)(=O)c1cc(NC(=O)c2ccc(Cl)nc2)ccc1Cl,-3.13
14,CCCCNc1nc(=S)n(-c2ccccc2)c(C)c1C(C)=O,8.62
15,CC(=O)Nc1ccc2c(c1)ncn2-c1ccccc1,8.14
16,CC(=O)Nc1ccc(-c2nc3ccccc3o2)cc1,8.49
17,Cn1nc([N+](=O)[O-])nc1S(C)(=O)=O,-14.2
18,CS(=O)(=O)c1ncc(Cl)c(C(=O)Nc2ccc(N3CCOCC3)cc2)n1,-15.9
19,O=C(c1ccc(S(=O)(=O)Cc2ccccc2Cl)c([N+](=O)[O-])c1)N1CCN(c2ccccn2)CC1,-4.16
20,O=C(Cc1ccc2c(c1)OCO2)NN=Cc1ccc([N+](=O)[O-])o1,-3.36
21,Cn1nnnc1Sc1ncnc2scc(-c3cccs3)c12,6.26
22,O=C(NC1CCCC(C(F)(F)F)C1)c1ccc([N+](=O)[O-])o1 (stereo not drawn),18.6
23,CC(O)CNC(=O)C1CCN(Cc2ccc(OCc3ccccc3)cc2)CC1 (stereo not drawn),1.88
24,CCCN1CCC(NCc2cn(C)nc2-c2ccc(Oc3ccccc3)cc2)CC1,-5.6
25,O=C(O)c1ccc(N/N=C/c2ccc3nccnc3c2)cc1,-35.1
26,CN(C)CCCNC(=O)/C(=C\c1ccc(-c2ccc(Br)cc2)o1)NC(=O)c1ccccc1,-70.8

row,Compound,"activity change, negative = decreased viability [%]"
1,Cc1ccc(-c2nc(C(=O)NCCCN(C)C)cc3c2[nH]c2ccccc23)cc1,-4.39
2,CCOCCCNC(=O)/C(C#N)=C/c1ccc([N+](=O)[O-])o1,4.45
3,Cc1ccc(C(=O)N/C(=C\c2ccc(-c3ccccc3[N+](=O)[O-])o2)C(=O)NCCN(C)C)cc1,-8.4
4,CCN(CC)CCC(=O)N1C/C(=C/c2ccccc2)C(=O)/C(=C\c2ccccc2)C1,71.7
5,COc1cc(NC(=O)COc2ccccc2[N+](=O)[O-])ccc1NC(=O)c1cccs1,-36.8
6,O=C(Cn1ncc(Cl)c(Cl)c1=O)Nc1ccc2c(c1)OCO2,26.9
7,O=C(c1ccccc1)c1cc(Cl)ccc1N1C(=O)C=CC1=O,-30.6
8,O=C(N/N=C/c1ccc([N+](=O)[O-])o1)c1ccc(O)cc1,-17.7
9,Cc1cc(Sc2ncnc(N)c2[N+](=O)[O-])ncn1,-35.7
10,Cc1cccc2sc(N(CCCN(C)C)C(=O)c3nc4ccccc4s3)nc12,-16.6
11,COc1cccc2sc(N3CCN(C(=O)c4ccc([N+](=O)[O-])o4)CC3)nc12,-6.34
12,CN(C)c1ccc(C2=NOC(CN3C(=O)c4ccccc4S3(=O)=O)C2)cc1 (stereo not drawn),1.39
13,COc1cc(OC)cc(-c2oc(=O)c3cc(OC)c(OC)cc3c2C(F)(F)F)c1,-13.4
14,CCN1CCN(c2ccc(Nc3ccnc4ccccc34)cc2)CC1,-24
15,O=C(Nc1nnc(Cc2ccccc2)s1)c1ccccc1,4.38
16,CCOc1ccc(NC(=O)Nc2cccc(C(=O)O)c2)cc1,-33.1
17,Cc1ccc(/C=N/Nc2ccc(C(=O)O)cc2)s1,-4.8
18,C/C(=N\NC(=O)C(c1ccccc1)c1ccccc1)c1ccccn1,-34.8
19,O=C(c1ccc([N+](=O)[O-])s1)N1CCN(c2ccccn2)CC1,2.25
20,O=c1c2ccccc2cnn1CCOc1ccccc1,-29.7
21,Cc1nc2ccccc2n1/N=C/c1ccc([N+](=O)[O-])s1,-9.11
22,CCCOCc1ccc(O)c2ncccc12,-26.4
23,CN(C)C1CCN(Cc2cc(COCc3ccccc3)c3cccnc3c2O)C1 (stereo not drawn),-37.2
24,Cc1cc(C(C)(C)C)cc(C)c1Cn1c2[n+](c3ccc(C(F)(F)F)cc31)CCCCC2,-33.6
25,Cc1ccc(-n2nnnc2CNC(=O)c2ccc([N+](=O)[O-])o2)cc1C,9.47
26,Cc1nc2nc(C)c(NS(=O)(=O)c3ccc4c(c3)CCCC4)c(=O)n2[nH]1,12.3

row,Compound,"activity change, negative = decreased viability [%]"
1,CN(Cc1ccccc1)C1=CC(=[N+]2CCCC2)CC(C)(C)C1,-13.8
2,CCCN(CCC)C1=CC(=[N+]2CCCC2)CC(C)(C)C1,-26.9
3,CN(C)S(=O)(=O)c1ccc(-c2csc(N/N=C/c3ccco3)n2)cc1,-2.6
4,COc1ccc(C(=O)N/N=C/c2cc(Br)ccc2O)cc1OC,-39.9
5,CCOc1ccc(N/C=C/C(=O)c2ccc(OC)c(OC)c2)cc1,-11.4
6,Cc1ccc(-c2n[nH]c(=O)c3ccccc23)cc1S(=O)(=O)NCC1CCCO1 (stereo not drawn),8.17
7,COc1ccc(C(=O)/C=C/C(=O)N(CC(=O)NC2CCCCC2)Cc2ccc(F)cc2)c(O)c1,-9.41
8,COc1ccc(NC(=O)NC(=O)c2ccccc2)cc1,-1.06
9,COc1ccc(N/N=C/c2c(C(=O)O)ccc3ccccc23)cc1,-34.8
10,N#CC(C#N)=C1C=CC=CN1/C(=C\c1ccco1)C(=O)c1ccc(Cl)cc1,75.5
11,COc1ccccc1-c1cc(C(F)(F)F)nc(S(C)(=O)=O)n1,-3.05
12,Cc1ccc2c(C(=O)CCl)c(C)[nH]c2c1,-16.4
13,O=S(=O)(CC(CN1CCCCC1)N1CCCCC1)c1ccc2ccccc2c1 (stereo not drawn),-11.5
14,COc1ccc(C(=O)C(CN2CCOCC2)c2ccccc2)cc1 (stereo not drawn),-14.1
15,CC(NC(=O)C12CC3CC(CC(C3)C1)C2)C(=O)NN=Cc1ccc([N+](=O)[O-])o1 (stereo not drawn),-13.3
16,COc1ccc(-c2nc(-c3ccccc3OC)no2)cc1OC,1.79
17,COC1=C(c2ccccc2)C(=O)c2ccccc2C1=O,-38.7
18,CN1CCN(C2=C(NS(=O)(=O)c3cccs3)C(=O)c3ccccc3C2=O)CC1,-13.3
19,COc1ccc2nc(C)cc(NCc3cccc(C(F)(F)F)c3)c2c1,-29.6
20,O=C1C=CC(=C(c2ccc(O)cc2)c2ccc(O)cc2)C=C1,-22.9
21,CC(C)(C)C(=O)/C(=C/c1ccncc1)n1cncn1,7.09
22,O=C(Nc1ccc2oc(-c3cccnc3)nc2c1)c1ccc([N+](=O)[O-])o1,-6.09
23,CC(=O)Nc1ccc(NC(=O)c2nc(S(=O)(=O)Cc3ccccc3)ncc2Cl)cc1,-26.8
24,COc1ccccc1NC(=O)c1nc(S(=O)(=O)Cc2ccccc2)ncc1Cl,-24.6
25,Cc1ccc(C(=O)c2cccc(N)c2)cc1C,11.7
26,COc1cc(NC(=O)COc2cc(O)c3c(c2)OC(C)(C)CC3=O)cc(OC)c1OC,-22.9

row,Compound,"activity change, negative = decreased viability [%]"
1,O=C(CCl)Nc1cccc(S(=O)(=O)N2CCCCCC2)c1,-32
2,Cc1cc(/C(N)=N/OC(=O)c2ccc(Cl)cc2)no1,7.61
3,CCCCN1CCc2c1nc1ccc(Br)cc1c2N,-11.7
4,O=C(COC(=O)c1ccccc1C(=O)c1ccc(Cl)c([N+](=O)[O-])c1)NC1CC1,16.1
5,CCOc1ccc(-c2ccc(SC)nn2)cc1,-38.4
6,Cc1ccc(C(=O)N/N=C\c2ccc([N+](=O)[O-])s2)cn1,-30.2
7,CCN(CC)CCNC(=O)C1CCN(S(=O)(=O)c2c(C)noc2/C=C/c2ccccc2F)CC1,-10.5
8,Cc1cc(C)cc(OCC(=O)N/N=C/c2ccc([N+](=O)[O-])o2)c1,-0.821
9,N=c1n(CCN2CCCC2)c2ccccc2n1CC(O)c1ccc(Cl)c(Cl)c1 (stereo not drawn),-89.6
10,O=C(CNc1cccc2ccccc12)N/N=C/c1ccc([N+](=O)[O-])o1,-18.9
11,Cc1ccccc1C(=O)N/N=C/c1ccc([N+](=O)[O-])s1,-20.2
12,Cc1cc2ncn(/N=C/c3ccc([N+](=O)[O-])o3)c2cc1C,-15.1
13,O=C(N/N=C/c1ccc([N+](=O)[O-])o1)c1cc2ccccc2o1,-33.2
14,CCOC(=O)CCc1ccc(NC(=O)/C=C/c2ccc([N+](=O)[O-])o2)cc1,-26.9
15,CC1(C(=O)N/N=C/c2ccc([N+](=O)[O-])o2)CC1(Br)Br (stereo not drawn),-10.2
16,CC(C)n1cc(/C=C/c2cc[n+](C)cc2)c2ccccc21,-9.9
17,CCOc1ccc(-n2c(C)cc(C(=O)CCl)c2C)cc1,-8.17
18,COc1ccc(-n2c(C)cc(C(=O)CCl)c2C)cc1,-8.15
19,O=C(Nc1ccc2nc3n(c(=O)c2c1)CCCCC3)c1cc([N+](=O)[O-])ccc1F,47.5
20,CCOC(=O)c1nnn(-c2ccc([N+](=O)[O-])cc2[N+](=O)[O-])c1C,-24.6
21,Cc1ccc(NC(=O)CCl)cc1S(=O)(=O)N1CCCCCC1,-23.1
22,O=C(Nc1ccc(-c2nc3ncccc3o2)cc1)c1ccc([N+](=O)[O-])o1,-6.72
23,CCN(CC)CCn1nc2c3c(cccc3c1=O)-c1ccccc1-2,-17.6
24,Cc1ccc(NC(=O)CN(C)C(=O)Cn2ncc(Cl)c(Cl)c2=O)cc1,69.3
25,COc1cc(C2C(C#N)=C(N)Oc3cc4c(cc32)OCO4)cc(OC)c1OC (stereo not drawn),8.17
